{
  "source": "PubChem BioAssay (Tox21)",
  "note": "A number with no mark means an inactive call. Active and inactive are the calls of the source. Calls follow the shape of the dose curve; as a rule, active = well fitted curve in the direction sought with a large enough effect in the repeat runs; inconclusive = weak or mixed curves; inactive = flat fitted curve, though single readings scatter. % is scaled to controls: 0 for no effect and ±100 for the full control effect.",
  "data": [
    {"assay": "qHTS assay to test for compound auto fluorescence at 535 nm (green) in HEK293 cells (AID 720680)", "details": "green autofluorescence 485/535 nm; series mostly up to 91.3 µM; fluorescence, % of fluorescein: at the top concentration", "values": [
      {"smiles": "C#CC(O)C(CC)CCCC", "note": "(stereo unspecified)", "fluorescence, % of fluorescein": "0.0221%"},
      {"smiles": "C=C(C)C(=O)NCCC[N+](C)(C)C", "fluorescence, % of fluorescein": "0.0547%"},
      {"smiles": "Cc1ccc(Nc2ccc(O)c3c2C(=O)c2ccccc2C3=O)cc1", "fluorescence, % of fluorescein": "0.0012%"},
      {"smiles": "CCCCCOC(=O)Nc1nc(=O)n([C@@H]2O[C@H](C)[C@@H](O)[C@H]2O)cc1F", "fluorescence, % of fluorescein": "-0.0344% [at 46 µM]"},
      {"smiles": "COc1cc(C)cc(O)c1", "fluorescence, % of fluorescein": "0.0032%"},
      {"smiles": "CCCCCCOC(=O)CC(CC(=O)OCCCCCC)(OC(=O)CCC)C(=O)OCCCCCC", "fluorescence, % of fluorescein": "0.0381%"},
      {"smiles": "N#CCc1ccccc1[N+](=O)[O-]", "fluorescence, % of fluorescein": "0.151%"},
      {"smiles": "CN(C)N=Nc1ccccc1", "fluorescence, % of fluorescein": "-0.0503%"},
      {"smiles": "C(=C(c1ccccc1)c1ccccc1)c1ccccc1", "fluorescence, % of fluorescein": "0.154%"},
      {"smiles": "C=C(C)C(=O)OCCCCCCCCCCCCCCCCCC", "fluorescence, % of fluorescein": "0.0795% [at 18.6 µM]"},
      {"smiles": "CCCCNc1ccccc1", "fluorescence, % of fluorescein": "-0.214%"},
      {"smiles": "COC(=O)[C@H]1[C@H]2C[C@@H]3c4[nH]c5cc(OC)ccc5c4CCN3C[C@H]2C[C@@H](OC(=O)COc2ccc(OC)cc2)[C@@H]1OC", "fluorescence, % of fluorescein": "0.467% [at 46 µM]"},
      {"smiles": "Nc1cc(N)cc(C(=O)O)c1", "fluorescence, % of fluorescein": "1.61%"},
      {"smiles": "COc1cccc(Br)c1", "fluorescence, % of fluorescein": "0.0878%"},
      {"smiles": "C1CCCCCCCCCCC1", "fluorescence, % of fluorescein": "0.0284% [at 18.6 µM]"},
      {"smiles": "CC(O)CN(CCCN(C)C)CCCN(C)C", "note": "(stereo unspecified)", "fluorescence, % of fluorescein": "0.0187%"},
      {"smiles": "CCCC(=O)O[C@]1(C(=O)CCl)[C@@H](C)C[C@H]2[C@@H]3CCC4=CC(=O)C=C[C@]4(C)[C@@]3(F)C(=O)C[C@@]21C", "fluorescence, % of fluorescein": "0.0507% [at 46 µM]"},
      {"smiles": "CC(C)=CC(=O)O", "fluorescence, % of fluorescein": "-0.0394%"},
      {"smiles": "CC/C=C\\CCCCO", "fluorescence, % of fluorescein": "0.0246%"},
      {"smiles": "CC(C)(O)C(=O)c1ccc(OCCO)cc1", "fluorescence, % of fluorescein": "-0.0065%"},
      {"smiles": "NC(=O)CCCCC1CCSS1", "note": "(stereo unspecified)", "fluorescence, % of fluorescein": "0.0265% [at 46 µM]"},
      {"smiles": "COC(=O)CCCCCCCCC(=O)OC", "fluorescence, % of fluorescein": "-0.0341%"},
      {"smiles": "CN(C)C(=O)C(CCN1CCC(O)(c2ccc(Cl)cc2)CC1)(c1ccccc1)c1ccccc1", "fluorescence, % of fluorescein": "0.0738% [at 46 µM]"},
      {"smiles": "Cc1nccn1CC1CCc2c(c3ccccc3n2C)C1=O", "note": "(stereo unspecified)", "outcome": "inactive"},
      {"smiles": "CCC(=O)c1cccc(Cl)c1", "fluorescence, % of fluorescein": "-0.126% [at 95.7 µM]"},
      {"smiles": "C=CCn1c(=O)n([C@@H]2O[C@H](CO)[C@@H](O)[C@H]2O)c2nc(N)[nH]c(=O)c21", "fluorescence, % of fluorescein": "-0.103% [at 46 µM]"},
      {"smiles": "Fc1ccccc1-c1ccccc1", "fluorescence, % of fluorescein": "-0.102% [at 95.7 µM]"},
      {"smiles": "OC1OC[C@@H](O)[C@H](O)[C@H]1O", "note": "(stereo partly specified)", "fluorescence, % of fluorescein": "0.0178%"},
      {"smiles": "NC(=S)Nc1cccc2ccccc12", "fluorescence, % of fluorescein": "0.198% [at 3.72 µM]"},
      {"smiles": "OCCCCCCO", "fluorescence, % of fluorescein": "-0.0829% [at 95.7 µM]"},
      {"smiles": "CCCOc1ccccc1-c1nc2n[nH]nc2c(=O)[nH]1", "fluorescence, % of fluorescein": "0.0115% [at 46 µM]"},
      {"smiles": "OCC(CO)(CO)COCC(CO)(CO)CO", "fluorescence, % of fluorescein": "-0.0113%"},
      {"smiles": "CC12CCC(CC1=O)C2(C)C", "note": "(stereo unspecified)", "fluorescence, % of fluorescein": "-0.132%"},
      {"smiles": "O=S(=O)(c1cccc2cnccc12)N1CCCNCC1", "fluorescence, % of fluorescein": "-0.0616% [at 46 µM]"},
      {"smiles": "CNc1ncnc2nc[nH]c12", "fluorescence, % of fluorescein": "0.002% [at 95.7 µM]"},
      {"smiles": "COc1ccc(N=[N+]([O-])c2ccc(OC)cc2)cc1", "fluorescence, % of fluorescein": "-0.0507%"}
    ]}
  ]
}
